# PubChem BioAssay AID1159580 (chemical genetic matrix, 2015)
# In all, about 5,500 compounds went through this assay and about 2,000 (36%) were called active. Another 18% or so got no clear call; they are omitted. The list shows a part of the results. A number with no mark means an inactive call. Rule as the data show it: active = normalized growth mostly below about 0.91 (no sharp cut-off); inconclusive = no clear call, values can overlap the other calls; inactive = mostly above about 0.92.
# Assay: chemical genetic growth profiling, strain panel (AID 1159580);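 also: tested at 20 µM; growth read once vehicle control cultures reached saturation at 30 °C; 1 = growth at the plate median or of vehicle wells; lower values mean less growth of the strain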
# Conditions: S. cerevisiae deletion strains, growth OD
structure (smiles),measurement,setting,value
O=c1oc2cc(O)ccc2s1,normalized growth,"locus YAL013W, strain DEP1, hits give low values",0.999
same,normalized growth,"locus YAL021C, strain ccr4, hits give low values",1.06
same,normalized growth,"locus YAL026C, strain drs2, hits give low values",1
same,normalized growth,"locus YAL030W, strain snc1, hits give low values",0.995
same,normalized growth,"locus YBL061C, strain skt5, hits give low values",1.01
same,normalized growth,"locus YBR009C, strain hhf1, hits give low values",0.972
same,normalized growth,"locus YBR021W, strain FUR4, hits give low values",1.03
same,normalized growth,"locus YBR023C, strain chs3, hits give low values",1.01
same,normalized growth,"locus YBR171W, strain sec66, hits give low values",1.02
same,normalized growth,"locus YBR229C, strain ROT2, hits give low values",0.966
same,normalized growth,"locus YBR231C, strain swc5, hits give low values",0.965
same,normalized growth,"locus YBR279W, strain paf1, hits give low values",0.999
same,normalized growth,"locus YCL011C, strain gbp2, hits give low values",0.988
same,normalized growth,"locus YCL016C, strain dcc1, hits give low values",0.993
same,normalized growth,"locus YCL029C, strain bik1, hits give low values",0.899 (active)
same,normalized growth,"locus YCL061C, strain MRC1, hits give low values",0.997
same,normalized growth,"locus YCL069W, strain vba3, hits give low values",1.01
same,normalized growth,"locus YCR088W, strain abp1, hits give low values",1.01
same,normalized growth,"locus YDL005C, strain med2, hits give low values",1.04
same,normalized growth,"locus YDL035C, strain GPR1, hits give low values",0.945
same,normalized growth,"locus YDL040C, strain nat1, hits give low values",1
same,normalized growth,"locus YDL074C, strain BRE1, hits give low values",0.962
same,normalized growth,"locus YDL101C, strain DUN1, hits give low values",0.967
same,normalized growth,"locus YDL134C, strain PPH21, hits give low values",0.972
same,normalized growth,"locus YDL185W, strain tfp1, hits give low values",0.955
same,normalized growth,"locus YDL192W, strain arf1, hits give low values",0.954
same,normalized growth,"locus YDR001C, strain nth1, hits give low values",1.01
same,normalized growth,"locus YDR069C, strain doa4, hits give low values",0.998
same,normalized growth,"locus YDR101C, strain arx1, hits give low values",0.899 (active)
same,normalized growth,"locus YDR137W, strain rgp1, hits give low values",1.02
same,normalized growth,"locus YDR150W, strain NUM1, hits give low values",0.993
same,normalized growth,"locus YDR159W, strain sac3, hits give low values",0.941
same,normalized growth,"locus YDR162C, strain NBP2, hits give low values",0.968
same,normalized growth,"locus YDR195W, strain ref2",1.12
same,normalized growth,"locus YDR297W, strain sur2, hits give low values",1.01
same,normalized growth,"locus YDR318W, strain mcm21, hits give low values",0.911 (active)
same,normalized growth,"locus YDR334W, strain swr1, hits give low values",1.01
same,normalized growth,"locus YDR335W, strain msn5, hits give low values",0.99
same,normalized growth,"locus YDR388W, hits give low values",0.947
same,normalized growth,"locus YDR392W, strain spt3, hits give low values",0.953
same,normalized growth,"locus YDR502C, strain sam2, hits give low values",0.934
same,normalized growth,"locus YEL003W, strain gim4, hits give low values",0.999
same,normalized growth,"locus YEL037C, strain rad23, hits give low values",0.998
same,normalized growth,"locus YEL061C, strain CIN8 (second series), hits give low values",1.01
same,normalized growth,"locus YEL061C, strain CIN8, hits give low values",0.98
same,normalized growth,"locus YER015W, strain faa2, hits give low values",0.975
same,normalized growth,"locus YER016W, strain bim1, hits give low values",0.989
same,normalized growth,"locus YER110C, hits give low values",0.968
same,normalized growth,"locus YER111C, strain swi4, hits give low values",0.996
same,normalized growth,"locus YER155C, strain BEM2 (second series), hits give low values",0.988
same,normalized growth,"locus YER155C, strain BEM2, hits give low values",0.973
same,normalized growth,"locus YER167W, strain BCK2, hits give low values",0.965
same,normalized growth,"locus YFR010W, strain ubp6, hits give low values",0.978
same,normalized growth,"locus YGL078C, strain dbp3, hits give low values",0.96
same,normalized growth,"locus YGL086W, strain mad1, hits give low values",0.932
same,normalized growth,"locus YGL167C, strain pmr1, hits give low values",1.02
same,normalized growth,"locus YGL173C, strain kem1, hits give low values",0.967
same,normalized growth,"locus YGL227W, strain vid30, hits give low values",1
same,normalized growth,"locus YGL240W, strain doc1, hits give low values",0.967
same,normalized growth,"locus YGL248W, strain PDE1, hits give low values",0.985
same,normalized growth,"locus YGL253W, strain hxk2, hits give low values",1
same,normalized growth,"locus YGR078C, strain PAC10, hits give low values",0.969
same,normalized growth,"locus YGR135W, strain pre9, hits give low values",0.898
same,normalized growth,"locus YGR229C, strain SMI1, hits give low values",0.965
same,normalized growth,"locus YGR252W, strain gcn5, hits give low values",0.956
same,normalized growth,"locus YHR013C, strain ard1, hits give low values",1.1
same,normalized growth,"locus YHR027C, strain rpn1, hits give low values",0.998
same,normalized growth,"locus YHR030C, strain SLT2, hits give low values",0.983
same,normalized growth,"locus YHR079C, strain IRE1 (second series), hits give low values",0.942
same,normalized growth,"locus YHR094C, strain hxt1, hits give low values",0.966
same,normalized growth,"locus YHR129C, strain ARP1, hits give low values",0.966
same,normalized growth,"locus YHR142W, strain chs7, hits give low values",1.04
same,normalized growth,"locus YHR200W, strain rpn10, hits give low values",0.927
same,normalized growth,"locus YIL066C, strain RNR3, hits give low values",0.946
same,normalized growth,"locus YIL073C, strain SPO22, hits give low values",0.996
same,normalized growth,"locus YIL125W, strain kgd1, hits give low values",0.982
same,normalized growth,"locus YIR030C, strain dcg1, hits give low values",0.962
same,normalized growth,"locus YJL092W, strain hpr5, hits give low values",0.988
same,normalized growth,"locus YJL095W, strain BCK1 (second series), hits give low values",1.02
same,normalized growth,"locus YJL095W, strain BCK1, hits give low values",0.933
same,normalized growth,"locus YJL115W, strain asf1, hits give low values",1.03
same,normalized growth,"locus YJL129C, strain trk1, hits give low values",1.03
same,normalized growth,"locus YJL134W, strain LCB3, hits give low values",0.976
same,normalized growth,"locus YJL154C, strain vps35, hits give low values",1.02
same,normalized growth,"locus YJL164C, strain tpk1, hits give low values",1.01
same,normalized growth,"locus YJL166W, strain qcr8, hits give low values",0.99
same,normalized growth,"locus YJL168C, strain set2, hits give low values",0.961
same,normalized growth,"locus YJL187C, strain SWE1 (second series), hits give low values",0.952
same,normalized growth,"locus YJL187C, strain SWE1, hits give low values",1
